# How the values were obtained:
# Histone H2B type 1-L = Histone H2B type 1-L (UniProt Q99880); experiment: cross-linking mass spectrometry
# DNA topoisomerase 1 = DNA topoisomerase 1 (UniProt P11387); experiment: cross-link between two proteins; cross-linking mass spectrometry
# [1] = target: Large ribosomal subunit protein eL36 (UniProt Q9Y3U8); experiment: as above
# [2] = target: Probable ATP-dependent RNA helicase DDX5 (UniProt P17844); experiment: as above
# [3] = target: Small ribosomal subunit protein uS17 (UniProt P62280); experiment: as above
# Histone H2B type 1-B = Histone H2B type 1-B (UniProt P33778); experiment: as above
# Histone H4 = Histone H4 (UniProt P62805); experiment: as above
# [4] = target: Large ribosomal subunit protein eL24 (UniProt P83731); experiment: as above
# [5] = target: Large ribosomal subunit protein uL18 (UniProt P46777); experiment: as above
# [6] = target: Large ribosomal subunit protein uL2 (UniProt P62917); experiment: as above
# [7] = target: Small ribosomal subunit protein uS12 (UniProt P62266); experiment: as above
# [8] = target: Peptidyl-prolyl cis-trans isomerase A-like 4A (UniProt Q9Y536); experiment: as above
# [9] = target: Small ribosomal subunit protein eS6 (UniProt P62753); experiment: as above
# [10] = target: Small ribosomal subunit protein uS9 (UniProt P62249); experiment: as above
# Chain of Peptidyl-prolyl cis-trans isomerase A-like 4A (Q9Y536 whole entry): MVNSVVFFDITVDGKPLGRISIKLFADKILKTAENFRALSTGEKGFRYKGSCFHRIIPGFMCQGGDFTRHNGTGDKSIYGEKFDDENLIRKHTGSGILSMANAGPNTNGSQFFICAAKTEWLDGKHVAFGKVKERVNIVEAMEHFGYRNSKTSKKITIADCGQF
# Chain of DNA topoisomerase 1 (P11387 whole entry): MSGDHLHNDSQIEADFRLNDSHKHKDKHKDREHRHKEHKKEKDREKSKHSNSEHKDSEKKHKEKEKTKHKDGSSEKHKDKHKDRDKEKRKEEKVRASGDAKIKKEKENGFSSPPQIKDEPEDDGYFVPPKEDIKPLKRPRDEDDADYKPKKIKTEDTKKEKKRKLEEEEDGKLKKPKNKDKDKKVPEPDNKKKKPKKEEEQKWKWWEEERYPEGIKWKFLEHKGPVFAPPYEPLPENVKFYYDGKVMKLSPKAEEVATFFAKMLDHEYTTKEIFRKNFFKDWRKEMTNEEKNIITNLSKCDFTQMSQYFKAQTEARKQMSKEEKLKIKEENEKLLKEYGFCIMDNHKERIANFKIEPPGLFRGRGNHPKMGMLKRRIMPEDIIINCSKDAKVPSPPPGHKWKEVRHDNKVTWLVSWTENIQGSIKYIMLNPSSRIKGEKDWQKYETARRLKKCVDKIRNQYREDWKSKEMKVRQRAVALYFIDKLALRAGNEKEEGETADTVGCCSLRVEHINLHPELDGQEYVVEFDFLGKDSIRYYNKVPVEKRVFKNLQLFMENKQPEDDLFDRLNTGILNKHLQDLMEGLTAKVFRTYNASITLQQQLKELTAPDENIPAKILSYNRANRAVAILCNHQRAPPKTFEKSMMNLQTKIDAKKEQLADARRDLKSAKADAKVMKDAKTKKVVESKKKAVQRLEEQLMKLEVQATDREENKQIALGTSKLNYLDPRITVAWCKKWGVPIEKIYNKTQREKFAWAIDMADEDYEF
# Chain of Probable ATP-dependent RNA helicase DDX5 (P17844 whole entry): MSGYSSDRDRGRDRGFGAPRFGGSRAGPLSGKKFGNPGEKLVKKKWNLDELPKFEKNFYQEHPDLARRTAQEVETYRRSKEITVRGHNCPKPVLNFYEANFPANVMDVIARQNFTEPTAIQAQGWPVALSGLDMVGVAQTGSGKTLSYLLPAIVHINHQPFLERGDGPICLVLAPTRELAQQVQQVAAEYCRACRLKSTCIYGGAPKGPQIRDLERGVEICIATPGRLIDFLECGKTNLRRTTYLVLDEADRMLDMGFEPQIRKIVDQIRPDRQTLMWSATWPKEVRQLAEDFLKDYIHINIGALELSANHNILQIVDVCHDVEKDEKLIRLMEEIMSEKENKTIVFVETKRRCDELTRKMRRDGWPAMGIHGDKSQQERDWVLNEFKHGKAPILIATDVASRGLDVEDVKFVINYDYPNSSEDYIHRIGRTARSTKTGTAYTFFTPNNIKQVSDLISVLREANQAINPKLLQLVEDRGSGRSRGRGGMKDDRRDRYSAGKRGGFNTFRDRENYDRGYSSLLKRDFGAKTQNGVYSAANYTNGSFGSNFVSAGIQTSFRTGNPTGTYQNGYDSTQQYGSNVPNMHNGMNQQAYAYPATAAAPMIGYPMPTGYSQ
substance,measurement,setting,value
"Actin, cytoplasmic 1, P60709",listed as a hit,Histone H2B type 1-L,yes
"Histone H1.4, P10412",listed as a hit,DNA topoisomerase 1,yes
same,listed as a hit,[1],yes
same,listed as a hit,[2],yes
same,listed as a hit,[3],yes
"Large ribosomal subunit protein uL22, P18621",listed as a hit,Histone H2B type 1-B,yes
"Large ribosomal subunit protein eL33, P18077",listed as a hit,Histone H2B type 1-B,yes
"Small ribosomal subunit protein uS5, P15880",listed as a hit,Histone H4,yes
"Small ribosomal subunit protein eS1, P61247",listed as a hit,Histone H4,yes
"Histone H4, P62805",listed as a hit,[4],yes
"Histone H2B type 1-B, P33778",listed as a hit,[5],yes
same,listed as a hit,[6],yes
same,listed as a hit,[7],yes
"Histone H2B type 1-C/E/F/G/I, P62807",listed as a hit,[8],yes
"Large ribosomal subunit protein uL4, P36578",listed as a hit,[9],yes
"Large ribosomal subunit protein eL27, P61353",listed as a hit,[10],yes
